According to PubChem BioAssay (NCATS):
Results filed as inconclusive are left out. Activity calls are given as the source filed them. The call rests on the fitted dose curve; in most records, active means well fitted curve in the direction sought with a large enough effect; inconclusive means small, poorly fitted or top-dose-only effect, or another doubt; inactive means no such curve, though single readings can be large; an effect the other way counts as inactive or inconclusive.

How the values were obtained:
[1] = qHTS of pediatric cancer cell lines to identify multiple opportunities for drug repurposing: Primary screen for Rh41 cells (AID 1347108); further: nearly all actives have a fitted effect of over 70% in size; further: potency means the concentration at half of the fitted maximal effect
Outline: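 Viability was measured as metabolically active cells after 48 hours of treatment, read by CellTiter-Glo luminescence. Compounds were tested at multiple final concentrations, giving concentration-response curves.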

[2] = qHTS of pediatric cancer cell lines to identify multiple opportunities for drug repurposing: Confirmatory screen for NB1643 cells (AID 1347109); further: nearly all actives have a fitted effect of over 45% in size; further: potency means the concentration at half of the fitted maximal effect
Outline: (§1)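 Cells (500-1,000/well) in growth media were settled 5 h at 37 degrees C, then given compounds for 48 h. Viability was read as CellTiter-Glo luminescence. Primary runs used MIPE at 11 points (0.78 nM-46 µM) and NPC at 8 points (0.59 nM-46 µM); follow-ups used 11 points.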

[3] = qHTS of pediatric cancer cell lines to identify multiple opportunities for drug repurposing: Confirmatory screen for A673 cells (AID 1347110);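 further: potency means the concentration at half of the fitted maximal effect; cells exposed to compound for 48 h before the viability read; nearly all actives have a fitted effect of over 65% in size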
Outline: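 Forty-eight-hour viability assay. Follow-up compounds ran at 11-point dilutions; positive control bortezomib at 2.3 uM final, neutral control DMSO.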

[4] = qHTS of pediatric cancer cell lines to identify multiple opportunities for drug repurposing: Confirmatory screen for SK-N-MC cells (AID 1347111);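 further: potency means the concentration at half of the fitted maximal effect; cells exposed to compound for 48 h before the readout; nearly all actives have a fitted effect of over 70% in size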
Outline: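 Metabolically active cells were quantified by ATP-dependent luminescence (CellTiter-Glo, 15 min at room temperature) following 48 h treatment. Cells had been plated at 500-1,000 per well and settled for 5 h beforehand.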

[5] = qHTS of pediatric cancer cell lines to identify multiple opportunities for drug repurposing: Confirmatory screen for LAN-5 cells (AID 1347113); further: potency means the concentration at half of the fitted maximal effect; nearly all actives have a fitted effect of over 65% in size
Outline: as §1

[6] = qHTS of pediatric cancer cell lines to identify multiple opportunities for drug repurposing: Confirmatory screen for NB-EBc1 cells (AID 1347115);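 further: cells exposed to compound for 48 h before the viability read; nearly all actives have a fitted effect of over 45% in size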; further: potency means the concentration at half of the fitted maximal effect
Outline: as §1

[7] = qHTS of pediatric cancer cell lines to identify multiple opportunities for drug repurposing: Confirmatory screen for BT-37 cells (AID 1347117); further: potency means the concentration at half of the fitted maximal effect; nearly all actives have a fitted effect of over 55% in size
Outline: as §1

[8] = qHTS of pediatric cancer cell lines to identify multiple opportunities for drug repurposing: Confirmatory screen for control Hh wild type fibroblast cells (AID 1347121); further: nearly all actives have a fitted effect of over 70% in size; further: potency means the concentration at half of the fitted maximal effect
Outline: as §1

[9] = qHTS of pediatric cancer cell lines to identify multiple opportunities for drug repurposing: Confirmatory screen for U-2 OS cells (AID 1347122); further: nearly all actives have a fitted effect of over 65% in size; further: potency means the concentration at half of the fitted maximal effect
Outline: as §1

[10] = qHTS of pediatric cancer cell lines to identify multiple opportunities for drug repurposing: Confirmatory screen for Rh41 cells (AID 1347123);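 further: potency means the concentration at half of the fitted maximal effect; 48 h compound exposure; nearly all actives have a fitted effect of over 60% in size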
Outline: as §1

[11] = qHTS of pediatric cancer cell lines to identify multiple opportunities for drug repurposing: Confirmatory screen for RD cells (AID 1347124);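 further: cells exposed to compound for 48 h before viability readout; nearly all actives have a fitted effect of over 65% in size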; further: potency means the concentration at half of the fitted maximal effect
Outline: as §1

[12] = qHTS of pediatric cancer cell lines to identify multiple opportunities for drug repurposing: Confirmatory screen for Rh30 cells (AID 1347126); further: nearly all actives have a fitted effect of over 55% in size; further: potency means the concentration at half of the fitted maximal effect
Outline: as §1

[13] = qHTS of pediatric cancer cell lines to identify multiple opportunities for drug repurposing: Confirmatory screen for TC32 cells (AID 1347118)
Outline: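 Measured quantity: luminescence from CellTiter-Glo, reflecting metabolically active TC32 cells following 48 h of compound. Curves came straight from multi-point titrations, with 8 or 11 points in primary and 11 in confirmatory screening.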

[14] = qHTS of pediatric cancer cell lines to identify multiple opportunities for drug repurposing: Confirmatory screen for MG 63 (6-TG R) cells (AID 1347119); further: nearly all actives have a fitted effect of over 55% in size; further: potency means the concentration at half of the fitted maximal effect
Outline: as §1

[15] = qHTS of pediatric cancer cell lines to identify multiple opportunities for drug repurposing: Confirmatory screen for DAOY cells (AID 1347114); further: nearly all actives have a fitted effect of over 65% in size; further: potency means the concentration at half of the fitted maximal effect
Outline: (§2)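 Viability measured as metabolically active cells via CellTiter-Glo luminescence following 48 hours of compound exposure, 11-point dilutions in confirmatory testing. 500-1,000 cells/well plated 5 hours before dosing; controls were DMSO and 2.3 µM bortezomib.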

[16] = qHTS of pediatric cancer cell lines to identify multiple opportunities for drug repurposing: Confirmatory screen for SJ-GBM2 cells (AID 1347116); further: potency means the concentration at half of the fitted maximal effect; nearly all actives have a fitted effect of over 60% in size
Outline: as §2

[17] = qHTS of pediatric cancer cell lines to identify multiple opportunities for drug repurposing: Confirmatory screen for Rh18 cells (AID 1347125); further: nearly all actives have a fitted effect of over 55% in size; further: potency means the concentration at half of the fitted maximal effect
Outline: as §1

[18] = qHTS of pediatric cancer cell lines to identify multiple opportunities for drug repurposing: Primary screen for Rh30 cells (AID 1347107); further: series mostly up to about 46 µM; nearly all actives have a fitted effect of over 75% in size
Outline: as §1

[19] = qHTS of pediatric cancer cell lines to identify multiple opportunities for drug repurposing: Confirmatory screen for BT-12 cells (AID 1347112)
Outline: as §1

Measured: Potency

Cc1cn2c(-c3cn[nH]c3)cnc2c(Nc2ccc(C(=O)N3CCNCC3)cc2F)n1
inactive: [6] | [8] | [9] | [11]
active: [1] 18.7 µM | [2] 9.27 µM | [3] 8.27 µM | [4] 26.1 µM | [5] 13.1 µM | [7] 10.4 µM | [10] 5.85 µM | [12] 16.5 µM

CC(=O)Nc1nc(C)c(-c2ccc(Cl)c(S(=O)(=O)NCCO)c2)s1
active: [2] 16.5 µM | [4] 8.27 µM | [7] 18.5 µM | [13] 7.37 µM | [14] 2.33 µM | [9] 14.7 µM | [10] 5.85 µM | [12] 14.7 µM

O=C(C=Cc1cccc(S(=O)(=O)Nc2ccccc2)c1)NO
active: [1] 6.79 µM | [2] 1.35 µM | [3] 6.03 µM | [4] 1.51 µM | [5] 1.7 µM | [15] 19.1 µM | [6] 2.14 µM | [16] 2.14 µM | [7] 1.7 µM | [13] 0.759 µM | [14] 2.69 µM | [9] 2.4 µM | [10] 5.37 µM | [11] 5.37 µM | [17] 1.91 µM | [12] 5.37 µM

N#CCNC(=O)c1ccc(-c2ccnc(Nc3ccc(N4CCOCC4)cc3)n2)cc1
active: [1] 18.7 µM

O=C(Nc1ncc(-c2cc(C(F)F)nn2-c2c(Cl)cccc2Cl)s1)C1CC1
inactive: [18]
active: [2] 1.17 µM | [3] 0.293 µM | [4] 0.414 µM | [5] 4.65 µM | [15] 0.329 µM | [7] 1.04 µM | [13] 0.369 µM | [14] 0.329 µM | [9] 1.04 µM | [10] 0.928 µM | [12] 13.1 µM

COc1cc2nccc(Oc3ccc(NC(=O)C4(C(=O)Nc5ccc(F)cc5)CC4)cc3)c2cc1OC
inactive: [2] | [6] | [8]
active: [1] 9.35 µM | [3] 18.5 µM | [16] 1.65 µM | [13] 18.5 µM | [9] 23.3 µM | [10] 26.1 µM

C[C@@H](Oc1cc(-n2cnc3ccc(CN4CCN(C)CC4)cc32)sc1C(N)=O)c1ccccc1C(F)(F)F
active: [2] 42.7 µM | [3] 0.117 µM | [4] 0.0537 µM | [19] 47.9 µM | [16] 10.4 µM | [7] 0.24 µM | [13] 0.0537 µM | [14] 0.0603 µM | [8] 42.7 µM | [10] 4.14 µM | [17] 47.9 µM | [12] 13.1 µM
inactive: [1]

Cc1cc(N2CCOCC2)cc2[nH]c(-c3c(NC[C@@H](O)c4cccc(Cl)c4)cc[nH]c3=O)nc12
active: [1] 0.296 µM | [2] 0.827 µM | [3] 1.17 µM | [4] 0.737 µM | [15] 3.29 µM | [6] 1.17 µM | [16] 0.369 µM | [13] 0.465 µM | [14] 0.329 µM | [9] 7.37 µM | [10] 0.657 µM | [17] 3.29 µM | [12] 0.293 µM

CCC1=C[C@@H]2CN(C1)Cc1c([nH]c3ccccc13)[C@@](C(=O)OC)(c1cc3c(cc1OC)N(C)[C@@H]1[C@@](O)(C(=O)OC)[C@H](OC(C)=O)[C@]4(CC)C=CCN5CC[C@]31[C@@H]54)C2
inactive: [18] | [8]
active: [3] 0.329 µM | [4] 5.22 µM | [15] 0.657 µM | [16] 5.22 µM | [7] 7.37 µM | [13] 6.57 µM | [14] 13.1 µM | [9] 7.37 µM | [10] 0.369 µM | [12] 23.3 µM

CC[C@@]1(O)C(=O)OCc2c1cc1n(c2=O)Cc2cc3cc(O)ccc3nc2-1
active: [1] 0.469 µM | [2] 0.0737 µM | [3] 0.0465 µM | [4] 0.0131 µM | [15] 0.657 µM | [6] 0.0165 µM | [7] 0.0208 µM | [13] 0.0131 µM | [14] 0.0657 µM | [17] 0.657 µM | [12] 0.585 µM

CN(C)CCCN=c1c2ccccc2n(C)c2[nH]c(=O)n(C)c(=O)c12
inactive: [15] | [14] | [8] | [9]
active: [1] 9.35 µM | [2] 23.3 µM | [7] 18.5 µM | [10] 23.3 µM

Cc1nc(N)ncc1-c1nc(N2CCOCC2)c2sc(C(C)(C)O)cc2n1
active: [1] 1.87 µM | [2] 1.65 µM | [3] 2.33 µM | [4] 0.293 µM | [7] 8.27 µM | [13] 2.33 µM | [14] 0.465 µM | [17] 1.65 µM | [12] 0.737 µM

CN[C@H]1CCc2cc(OC)c(OC)c(OC)c2-c2ccc(OC)c(=O)cc21
active: [3] 0.104 µM | [19] 0.147 µM | [15] 0.0465 µM | [9] 0.208 µM | [11] 0.104 µM
inactive: [18] | [8] | [17] | [12]

Fc1cc(-c2cccc3ncc(-c4cnn(C5CCNCC5)c4)nc23)cc(F)c1CN1CCOCC1
active: [1] 23.5 µM

O=C(NC1CCNCC1)c1[nH]ncc1NC(=O)c1c(Cl)cccc1Cl
active: [1] 0.743 µM | [3] 0.414 µM | [4] 3.02 µM | [15] 1.17 µM | [16] 1.31 µM | [7] 2.4 µM | [13] 2.4 µM | [9] 1.85 µM | [10] 1.17 µM | [11] 0.737 µM | [12] 0.465 µM
inactive: [8]
